Results on 6 compounds are retold here after PubChem BioAssay.

Molecules are shown by their SMILES. The source made the active and inactive calls.

Assay [1] in a line: optical density shifts of acrAB sulA E. coli – strain DRC41, OD650, 48 h, E. coli filamentation inducer project, primary screen (AID 1152).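 Also: E. coli MC1000 strain DRC41 lacking acrAB efflux pump and sulA.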 To be noted: higher = more signal, called active from +8 up or from −8 down.
The nature of assay [2]: probe aLefty1 binding on compound microarray – biochemical, small-molecule microarray, 635/667 nm fluorescence, primary screen (AID 1153).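 Also: score merges spot fluorescence with signal-to-noise ratio from the scanned slide images.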 To be noted: higher = more signal.
Assay [3] is described as follows: plasmodial surface anion channel blockers, osmotic lysis – cell-based, P. falciparum Indochina, OD700, 1 h, primary screen (AID 1154). To be noted: P. falciparum Indochina infected RBC osmotic lysis, higher = more signal, called active from +8 up or from −8 down.
The nature of assay [4]: plasmodial surface anion channel blockers, osmotic lysis – cell-based, P. falciparum Indochina, OD700, 2 h, primary screen (AID 1155).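 Also: lysis reports solute entry through the parasite surface anion channel PSAC.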 The following applies: P. falciparum Indochina infected erythrocytes, higher = more signal, called active from +8 up or from −8 down.
Assay [5] is described as follows: changes in parasitized red cell lysis, either direction – P. falciparum Indochina, OD700, 3 h, PSAC antagonist project, primary screen (AID 1156). The following applies: P. falciparum-infected erythrocytes, osmotic lysis, higher = more signal, called active from +8 up or from −8 down.
Assay [6] can be described thus: plasmodial surface anion channel blockers, osmotic lysis – cell-based, P. falciparum Indochina, OD700, 18 h, primary screen (AID 1157). The following applies: P. falciparum Indochina infected erythrocytes, osmotic lysis OD700, 18 h; higher = more signal, called active from +8 up or from −8 down.
Assay [7] in a line: S6 kinase pathway phospho-S6 level changes – cell-based, A549, cytoblot, luminescence, serum-stimulated, primary screen (AID 1158).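 Also: serum-stimulated A549 lung adenocarcinoma cells; signal is phosphorylated S6 detected by cytoblot immunostaining with HRP secondary.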 The following applies: 5 h, higher = more signal.
The target in assay [8] is NADPH oxidase 2 (Homo sapiens) (UniProt P04839). The experiment in a line: compounds shifting NOX2 Amplex Red fluorescence – cell-based, HEK293-NOX2, PMA-stimulated, NOX inhibitor project, primary screen (AID 1159). Also: test concentration not given here. To be noted: 45 min, higher = more signal, called active from +8 up or from −8 down.
Assay [9] concerns the target NADPH oxidase 4 (Homo sapiens) (UniProt Q9NPH5). The experiment in a line: compounds shifting NOX4 Amplex Red fluorescence – cell-based, HEK293-NOX4, tetracycline-induced, NOX inhibitor project, primary screen (AID 1160). To be noted: HEK293-NOX4, Amplex Red H2O2 fluorescence, 45 min; higher = more signal, called active from +8 up or from −8 down.
For assay [10], the target named is NADPH oxidase 5 (Homo sapiens) (UniProt Q96PH1). The experiment in a line: compounds shifting NOX5 Amplex Red fluorescence – cell-based, HEK293-NOX5, NOX inhibitor project, primary screen (AID 1161). The following applies: HEK293-NOX5, ionomycin, 45 min, higher = more signal.
The nature of assay [11]: compound effects on lung adenocarcinoma cell viability – A549, calcein-AM fluorescence, 48 h, basal, profiling panel (AID 1162). Also: test concentration not given here. The following applies: higher = more signal.
The nature of assay [12]: compound effects on differentiated 3T3-L1 adipocyte viability – cell-based, 3T3-L1 adipocytes, calcein-AM fluorescence, 48 h, basal, profiling panel (AID 1163). Also: test concentration not given here. The following applies: 3T3-L1 adipocytes viability, higher = more signal.
The nature of assay [13]: compound effects on hepatocellular carcinoma cell viability – HepG2, calcein-AM fluorescence, 48 h, basal, profiling panel (AID 1164). Also: test concentration not given here. The following applies: higher = more signal.
Assay [14] in a line: compound effects on multiple myeloma cell viability – MM1S, calcein-AM fluorescence, 48 h, basal, profiling panel (AID 1165).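 Also: viability of MM1S multiple myeloma cells under basal unstimulated conditions; test concentration not given here.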 The following applies: higher = more signal.
Assay [15] in a line: calcein-AM signal in unstimulated myeloma cells – cell-based, calcein-AM fluorescence, 48 h, PK04 Diversity Set, profiling panel (AID 1166).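 Also: cells grown under basal conditions without added stimulus; test concentration not given here.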 The following applies: RPMI8226 myeloma viability, higher = more signal.
Assay [16] in a line: JC-1 mitochondrial signal, unstimulated HepG2 cells – cell-based, JC-1 fluorescence, 24 h, 100 nL compound, profiling panel (AID 1167). Also: test concentration not given here. To be noted: HepG2 mitochondrial potential, higher = more signal.
A short description of assay [17]: JC-1 mitochondrial signal, unstimulated adipocytes – cell-based, JC-1 fluorescence, 3T3-L1 adipocytes, 24 h, 100 nL compound, profiling panel (AID 1168). Also: test concentration not given here. To be noted: JC-1 mitochondrial fluorescence, higher = more signal, called active from +8 up or from −8 down.
Assay [18] is described as follows: JC-1 mitochondrial signal, unstimulated myeloma cells – cell-based, JC-1 fluorescence, RPMI8226, 24 h, 100 nL compound, profiling panel (AID 1169). Also: test concentration not given here. The following applies: JC-1 mitochondrial potential fluorescence, higher = more signal.
Assay [19] is described as follows: JC-1 mitochondrial signal, unstimulated MM1S myeloma – cell-based, JC-1 fluorescence, 24 h, 100 nL compound, profiling panel (AID 1170). Also: test concentration not given here. The following applies: MM1S mitochondrial potential, higher = more signal.
A short description of assay [20]: resazurin metabolic signal in A549 cells – cell-based, resazurin fluorescence, 24 h, PK04 Diversity Set, profiling panel (AID 1171). Also: test concentration not given here. To be noted: A549 viability, higher = more signal, called active from +8 up or from −8 down. A general note: Alamar Blue is a resazurin reagent that responds to reducing activity.

Chain of NADPH oxidase 2 (Homo sapiens) (P04839 whole entry, looked up): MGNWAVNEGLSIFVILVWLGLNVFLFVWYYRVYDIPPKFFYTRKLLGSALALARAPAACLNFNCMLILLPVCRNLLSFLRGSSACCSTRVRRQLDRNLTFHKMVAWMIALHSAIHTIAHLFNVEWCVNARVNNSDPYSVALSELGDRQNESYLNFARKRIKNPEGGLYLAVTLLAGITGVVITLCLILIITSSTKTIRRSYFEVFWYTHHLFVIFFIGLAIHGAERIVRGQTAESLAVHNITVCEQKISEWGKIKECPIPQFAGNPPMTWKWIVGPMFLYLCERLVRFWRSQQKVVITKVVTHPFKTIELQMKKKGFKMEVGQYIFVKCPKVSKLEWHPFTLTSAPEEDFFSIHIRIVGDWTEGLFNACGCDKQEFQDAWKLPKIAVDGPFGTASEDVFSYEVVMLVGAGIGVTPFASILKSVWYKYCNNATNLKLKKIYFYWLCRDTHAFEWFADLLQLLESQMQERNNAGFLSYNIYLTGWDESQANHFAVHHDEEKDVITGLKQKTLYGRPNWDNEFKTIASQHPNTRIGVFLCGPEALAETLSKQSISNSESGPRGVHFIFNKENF
Chain of NADPH oxidase 4 (Homo sapiens) (Q9NPH5 whole entry, looked up): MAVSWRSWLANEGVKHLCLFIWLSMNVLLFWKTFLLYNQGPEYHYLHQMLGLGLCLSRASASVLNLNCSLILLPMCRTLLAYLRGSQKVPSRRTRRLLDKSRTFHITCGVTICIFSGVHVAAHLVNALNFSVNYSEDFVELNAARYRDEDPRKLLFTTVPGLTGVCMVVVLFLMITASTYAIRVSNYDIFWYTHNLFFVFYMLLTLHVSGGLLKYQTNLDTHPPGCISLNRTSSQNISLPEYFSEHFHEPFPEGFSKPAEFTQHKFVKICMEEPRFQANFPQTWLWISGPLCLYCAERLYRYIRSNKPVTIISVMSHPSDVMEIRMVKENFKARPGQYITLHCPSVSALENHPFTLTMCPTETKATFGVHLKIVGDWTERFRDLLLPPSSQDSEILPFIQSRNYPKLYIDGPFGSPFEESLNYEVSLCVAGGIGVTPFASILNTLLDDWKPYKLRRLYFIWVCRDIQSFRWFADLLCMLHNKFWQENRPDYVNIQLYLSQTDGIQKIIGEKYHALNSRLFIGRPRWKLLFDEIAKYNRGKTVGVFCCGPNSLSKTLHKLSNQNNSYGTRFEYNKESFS
Chain of NADPH oxidase 5 (Homo sapiens) (Q96PH1 whole entry, looked up): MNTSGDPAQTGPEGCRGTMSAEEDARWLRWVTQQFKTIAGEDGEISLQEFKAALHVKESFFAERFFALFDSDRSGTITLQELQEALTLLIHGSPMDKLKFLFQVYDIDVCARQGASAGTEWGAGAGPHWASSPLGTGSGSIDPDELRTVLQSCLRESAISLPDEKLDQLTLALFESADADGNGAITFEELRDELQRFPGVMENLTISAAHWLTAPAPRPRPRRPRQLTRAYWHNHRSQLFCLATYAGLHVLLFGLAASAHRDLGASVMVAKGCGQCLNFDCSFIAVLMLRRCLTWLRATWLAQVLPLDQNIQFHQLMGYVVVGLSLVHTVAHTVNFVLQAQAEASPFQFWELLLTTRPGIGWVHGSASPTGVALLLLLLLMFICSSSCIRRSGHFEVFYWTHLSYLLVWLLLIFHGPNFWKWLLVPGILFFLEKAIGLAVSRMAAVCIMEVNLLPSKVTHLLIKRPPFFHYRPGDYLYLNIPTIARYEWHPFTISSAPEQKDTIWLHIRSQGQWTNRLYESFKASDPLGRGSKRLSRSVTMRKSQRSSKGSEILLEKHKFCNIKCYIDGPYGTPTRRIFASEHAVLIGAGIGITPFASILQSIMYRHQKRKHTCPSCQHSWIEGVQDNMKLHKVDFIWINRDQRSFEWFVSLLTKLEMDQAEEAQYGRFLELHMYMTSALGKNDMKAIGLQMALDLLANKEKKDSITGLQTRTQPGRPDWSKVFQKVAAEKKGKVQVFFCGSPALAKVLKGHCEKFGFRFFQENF

As to `C=CC[C@@]1(C(=O)N(C)C)N=C(c2ccc(OCCCO)cc2)O[C@@H]1c1ccccc1CN=[N+]=[N-]`, the z-score in assay [1] was 1.34 (inactive); in [3] it was 23.1 (active); in assay [4] it was 6.73 (inactive); in [5] it was 1.93 (inactive); in [6], 1.26 (inactive); in assay [7] it was -0.354. The z-score in assay [8] is 1.85 (inactive); in assay [9], 0.736 (inactive); in assay [10] it was -1.42; in assay [11] it was 1.01; in assay [12] it was -0.114; in assay [13], 1.41. In addition, the z-score was -1.81 in [14]; -1.58 in assay [15]; 1.67 in assay [16]; 0.53 (inactive) in assay [17]; -0.797 in [18]; -0.479 in [19]. For the same compound, the z-score in assay [20] was 0.189 (inactive). Also, in [2], the composite z-score came to 0.0513.

Consider `CCCN1C(=O)[C@]2(CCC(=O)OC(C)(C)C)N=C(c3ccc(OCCCO)cc3)O[C@@H]2c2ccccc21`, for which the z-score in assay [1] is 0.239 (inactive); in assay [3], 34.1 (active); in assay [4] it was 36.8 (active); in assay [5], 2.57 (inactive); in assay [6], 8.76 (active); in assay [7], -0.0347. The z-score in assay [8] is -3.07 (inactive); in [9], -0.483 (inactive); in [10] it was -1.51; in assay [11] it was -1.19; in assay [12], 0.92; in assay [13], -1.49. The z-score was -3.41 in assay [14]; -4.37 in [15]; 1.01 in assay [16]; 2.01 (inactive) in assay [17]; -1.32 in assay [18]; -1.54 in [19]. Moreover, the z-score in [20] is -0.965 (inactive). The compound also had a composite z-score in assay [2] of 0.26.

Take `COC(=O)[C@@]1(Cc2ccccc2)[C@H]2c3cc(C(=O)N(C)C)n(Cc4ccc(C(F)(F)F)nc4)c3C[C@H]2CN1C(=O)c1ccccc1`: the z-score in [1] is -1.64 (inactive); in [3], 1.5 (inactive); in assay [4] it was 0.234 (inactive); in assay [5], 1.3 (inactive); in assay [6], 0.715 (inactive); in assay [7], 0.184. Also, the z-score is 0.0745 (inactive) in [8]; -1.31 (inactive) in [9]; -3.12 in [10]; -1.28 in [11]; 0.286 in [12]; -0.628 in [13]. Moreover, the z-score in assay [14] is -0.214; in assay [15], -0.559; in assay [16], 1.71; in [17], -1.09 (inactive); in assay [18], -0.727; in [19], -0.79. Moreover, the z-score in [20] was 0.22 (inactive). This compound gave a composite z-score in [2] of 1.1.

In the case of `O=C1C[C@@](C(=O)NCc2ccccc2)(c2ccc([N+](=O)[O-])cc2)[C@@H](c2ccc(CO)cc2)N1C1CCCCC1`, the z-score in [1] is 1.09 (inactive); in assay [3] it was 0.661 (inactive); in assay [4], -0.881 (inactive); in assay [5] it was -0.436 (inactive); in assay [6] it was -0.877 (inactive); in assay [7], 1.58. Moreover, the z-score in assay [8] is -0.522 (inactive); in assay [9], 0.333 (inactive); in [10] it was 0.0696; in assay [11] it was 0.691; in assay [12], 1.34; in assay [13], 2.22. In addition, the z-score in assay [14] is 0.406; in [15] it was 0.956; in [16] it was 2.33; in assay [17], 1.58 (inactive); in assay [18], -0.343; in [19] it was 0.242. In addition, the z-score in assay [20] was -0.685 (inactive). In [2], the composite z-score is 0.857.

Consider `COc1ccccc1CN1C(=O)c2ccccc2[C@](Cc2ccccc2I)(C(=O)NCC(C)C)[C@@H]1c1ccc(CO)cc1`, for which the z-score in [1] was 2.48 (inactive); in assay [3] it was 4.68 (inactive); in assay [4], 1.44 (inactive); in assay [5], 2.61 (inactive); in [6], 0.745 (inactive); in assay [7], 0.276. Moreover, the z-score is -0.943 (inactive) in assay [8]; 0.928 (inactive) in assay [9]; -0.234 in assay [10]; 1.26 in assay [11]; 0.297 in [12]; 2.05 in assay [13]. Further, the z-score was -0.746 in assay [14]; -0.458 in assay [15]; 1.41 in assay [16]; -0.808 (inactive) in assay [17]; -0.38 in assay [18]; -0.257 in [19]. For the same compound, the z-score in [20] was 0.41 (inactive). The composite z-score in [2] came out at 0.19.

For `CCCCC(O)C1C=CC2C(=O)N(c3ccccc3)C(=O)C2N1Nc1ccccc1` (stereo not given), the z-score in assay [1] is -0.274 (inactive); in assay [3] it was 4.52 (inactive); in [4] it was 0.786 (inactive); in [5] it was -0.196 (inactive); in assay [6] it was 1.17 (inactive); in [7], -0.439. Besides, the z-score was -1.17 (inactive) in assay [8]; -2.93 (inactive) in assay [9]; -2.06 in [10]; 0.645 in [11]; -1.91 in [12]; -0.371 in [13]. The z-score is 0.225 in assay [14]; -0.374 in assay [15]; -1.43 in [16]; 0.466 (inactive) in assay [17]; -0.241 in [18]; 0.0498 in assay [19]. Moreover, the z-score in assay [20] was 0.134 (inactive). Besides, the composite z-score in assay [2] worked out at 0.139.
